Test [1] is described as follows: qHTS assay to identify small molecule agonists of the vitamin D receptor (VDR) signaling pathway - cell viability counter screen (AID 743224). Further: nearly all actives have a fitted effect of over 50% in size. Further: potency means the concentration at half of the fitted maximal effect. A digest of the protocol:
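Compounds were pin-transferred onto VDR-bla cells plated 4 h earlier; following 16 h incubation at 37C, cell viability was quantified by CellTiter-Glo luminescence after 30 min at room temperature.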
In general terms: qHTS replaces the single test concentration by a dilution series.

A short description of test [2]: qHTS assay to identify small molecule antagonists of the vitamin D receptor (VDR) signaling pathway - cell viability counter screen (AID 743225). Further: on the % scale 0 is the no-effect control and ±100 the full control effect; nearly all actives have a fitted effect of over 50% in size. A digest of the protocol: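 Luminescent cell viability (CellTiter-Glo) in VDR-bla HEK 293T cells after 16 h compound exposure at 37C in the presence of 3 nM final 1-alpha,25-dihydroxy vitamin D3.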
The nature of test [3]: qHTS assay to identify small molecule agonists of the NFkB signaling pathway (AID 1159509; active means well fitted curve in the direction sought with a large enough effect in the signal ratio in the repeat runs, not every such curve was filed as active; the % refers to the signal ratio; further: series mostly up to about 61 µM; on the % scale 0 is the no-effect control and ±100 the full control effect). A digest of the protocol:
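Beta-lactamase reporter assay run in quantitative high-throughput format on an NF-kB-responsive ME-180 line, with 5 hr compound treatment and a FRET-based blue/green fluorescence readout.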

Test [4] can be described thus: qHTS assay to identify small molecule agonists of the NFkB signaling pathway - cell viability counter screen (AID 1159515; calls by dose curve; further: series mostly up to about 61 µM; on the % scale 0 is the no-effect control and ±100 the full control effect; nearly all actives have a fitted effect of over 55% in size). In short, it runs like this:
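Parallel cytotoxicity counter screen in ME-180 cells carrying an NFkB-response-element beta-lactamase reporter, 2,000 cells/well. Compound exposure lasted 5 hr at 37 C, 5% CO2. Cell viability was quantified by CellTiter-Glo luminescence.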

Test [5] is described as follows: qHTS assay to identify small molecule agonists of the endoplasmic reticulum stress response signaling pathway (AID 1159516; active means well fitted activation curve with a large enough effect in the signal ratio in the repeat runs, not every such curve was filed as active; the % refers to the signal ratio; further: on the % scale 0 is the no-effect control and ±100 the full control effect). A digest of the protocol: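 Using a HeLa line with an ESRE-driven beta-lactamase gene, agonist activity was measured by FRET substrate fluorescence (460 and 530 nm emission) after cells were treated with compounds for 5 hr at 37 C and 5% CO2.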

Test [6] is described as follows: qHTS assay to identify small molecule agonists of the endoplasmic reticulum stress response signaling pathway - cell viability counter screen (AID 1159517; calls by dose curve;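 further: HeLa cells carrying an ER stress response element beta-lactamase reporter; series mostly up to about 61 µM; on the % scale 0 is the no-effect control and ±100 the full control effect; nearly all actives have a fitted effect of over 50% in size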). A digest of the protocol:
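After overnight attachment, ESRE-bla HeLa cells were treated with Tox21 library compounds for 5 hr. CellTiter-Glo luminescence, read 30 min post-addition at room temperature, reported viability.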

The nature of test [7]: qHTS assay to identify small molecule antagonists of the retinoid-related orphan receptor gamma (ROR-gamma) signaling pathway - cell viability counter screen (AID 1159520). Further: on the % scale 0 is the no-effect control and ±100 the full control effect; nearly all actives have a fitted effect of over 50% in size. In short, it runs like this:
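Cytotoxicity was read from cellular ATP (CellTiter-Glo luminescence) after 16 hr at 37 C with 1 uM doxycycline induction. The inducer was added 2 hr after compound transfer to Tet-on ROR gamma CHO cells.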

Test [8] has as its target Nuclear receptor ROR-gamma (Homo sapiens) (UniProt P51449). The test can be described thus: qHTS assay to identify small molecule antagonists of the retinoid-related orphan receptor gamma (ROR-gamma) signaling pathway (AID 1159521). In short, it runs like this: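 CHO cells expressing RORγ under a TET-on promoter, luciferase under RORE control. Dox 1 uM final, 16 h; compounds added 2 h prior. Luminescence decrease measured.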

A short description of test [9]: qHTS assay to identify small molecule agonists of the AP-1 signaling pathway - cell viability counter screen (AID 1159525; calls by dose curve; further: nearly all actives have a fitted effect of over 55% in size; further: potency means the concentration at half of the fitted maximal effect). A digest of the protocol:
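Intracellular ATP by Cell Titer Glo luminescence (30 min, RT) in the same ME-180 AP-1-bla wells after the 5 h compound exposure at 37 °C. Normalised to tetra n-octyl ammonium bromide and DMSO controls.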

A short description of test [10]: qHTS assay to identify small molecule agonists of the AP-1 signaling pathway (AID 1159526; calls by dose curve; further: on the % scale 0 is the no-effect control and ±100 the full control effect).
The target in test [11] is Retinoic acid receptor RXR-alpha (Homo sapiens) (UniProt P19793). Briefly: qHTS assay to identify small molecule agonists of the RXR signaling pathway (AID 1159527; calls by dose curve; further: on the % scale 0 is the no-effect control and ±100 the full control effect; nearly all actives have a fitted effect of over 35% in size). A digest of the protocol: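 Beta-lactamase reporter assay, agonist format. Engineered HEK 293T line, charcoal-stripped FBS at 2%, overnight (16 hr) exposure, fluorescence at 460 and 530 nm after 405 nm excitation.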
Retinoic acid receptor RXR-alpha (Homo sapiens), sequence (P19793 whole entry, looked up): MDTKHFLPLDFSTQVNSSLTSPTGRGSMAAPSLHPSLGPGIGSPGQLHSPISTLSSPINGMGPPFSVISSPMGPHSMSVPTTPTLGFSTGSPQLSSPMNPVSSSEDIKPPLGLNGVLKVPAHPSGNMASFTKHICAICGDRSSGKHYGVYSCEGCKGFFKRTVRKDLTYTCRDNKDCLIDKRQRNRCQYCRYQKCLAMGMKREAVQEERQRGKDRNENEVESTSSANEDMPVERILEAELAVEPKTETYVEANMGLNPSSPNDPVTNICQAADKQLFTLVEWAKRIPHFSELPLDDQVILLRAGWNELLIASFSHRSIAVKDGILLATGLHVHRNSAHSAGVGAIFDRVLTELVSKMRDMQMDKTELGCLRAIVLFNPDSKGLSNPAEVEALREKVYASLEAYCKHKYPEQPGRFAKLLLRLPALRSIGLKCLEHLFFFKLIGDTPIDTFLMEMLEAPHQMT

A short description of test [12]: qHTS assay to identify small molecule agonists of the RXR signaling pathway - cell viability counter screen (AID 1159529). Further: nearly all actives have a fitted effect of over 50% in size. Further: potency means the concentration at half of the fitted maximal effect. In short, it runs like this: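 Same-well viability check after the LiveBLAzer FRET read: CellTiter-Glo added, luminescence measured after 30 min at room temperature. Reporter HEK 293T cells had been treated with compounds for 16 hr following a 5 hr preincubation.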

The nature of test [13]: qHTS assay to identify small molecule antagonists of the retinoid acid receptor (RAR) signaling pathway - cell viability counter screen (AID 1159551). Further: on the % scale 0 is the no-effect control and ±100 the full control effect; nearly all actives have a fitted effect of over 35% in size. A digest of the protocol: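 ATP-based viability, C3RL4 cells, 6 h at 37 C with 1 uM final retinol co-added after compound; luminescence read 30 min post CellTiter-Glo, RT.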
The nature of test [14]: qHTS assay to identify small molecule agonists of the retinoic acid receptor (RAR) signaling pathway (AID 1159553). Further: potency means the concentration at half of the fitted maximal effect. In short, it runs like this: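 Quantitative high-throughput format: the Tox21 10K library was tested on C3RL4 RARE-luciferase cells for 6 hr at 37 C and 5% CO2, with luminescence measured after a 30 min room-temperature reagent step.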
The nature of test [15]: qHTS assay to identify small molecule antagonists of the retinoic acid receptor (RAR) signaling pathway (AID 1159552). A digest of the protocol: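 Readout: luciferase luminescence, 30 min post-reagent at RT. Setup: C3RL4 RARE reporter cells, compounds plus retinol 1 uM final, 6 hr incubation at 37 C and 5% CO2.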
The nature of test [16]: qHTS assay to identify small molecule antagonists of the estrogen related receptor (ERR) signaling pathway - cell viability counter screen (AID 1224818).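 Further: series mostly up to about 46 µM; viability measured after 17.5 h of compound exposure; on the % scale 0 is the no-effect control and ±100 the full control effect.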 In short, it runs like this: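 Quantitative high-throughput viability counter screen in ERR cells. Compounds (DMSO) incubated 17.5 h at 37 C; read-out was CellTiter-Fluor fluorescence.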
Test [17] in a line: qHTS assay to identify small molecule antagonists of the estrogen related receptor (ERR) signaling pathway (AID 1224819). A digest of the protocol: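 ERR reporter cell line (NTP) plated at 2,000 cells/well, settled 6 h at 37C/5% CO2, then exposed to LOPAC compounds for 18 h at 37C. One-Glo luciferase luminescence read after 30 min at room temperature.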
Test [18] in a line: qHTS assay to identify small molecule agonists of the estrogen related receptor (ERR) signaling pathway (AID 1224820). Further: on the % scale 0 is the no-effect control and ±100 the full control effect. In short, it runs like this: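 Following a 6 h settling period, 2,000 ERR cells per well receive DMSO-dissolved compounds by pin tool and incubate 18 h at 37 C; agonist activity is scored from One-Glo luminescence read 30 min post-addition.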
Test [19] has as its system estrogen-related receptor alpha (ERRalpha) with PGC-1alpha coactivator, human. Briefly: qHTS assay to identify small molecule antagonists of the estrogen related receptor signaling pathway with the pleiotropic PPARgamma coactivator (PGC) (AID 1224821; calls by dose curve). A digest of the protocol: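 Screening used NTP's PGC/ERR cells, dosed via pin tool with compound in DMSO alongside positive and negative controls. After 18 h at 37 C, One-Glo reagent sat 30 min at room temperature before luminescence detection.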

A short description of test [20]: qHTS assay to identify small molecule antagonists of the estrogen related receptor signaling pathway with the pleiotropic PPARgamma coactivator (PGC) cell viability counter screen (AID 1224822). In short, it runs like this: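 Cytotoxicity in the PGC/ERR cell line is assessed with CellTiter-Fluor, read as fluorescence intensity 30 min after reagent addition, following 17.5 h compound treatment at 37 C.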

The structures appear in SMILES notation. Records with an inconclusive call do not appear. Some structures have more than one record in an assay (separate samples or runs), and their calls can disagree. Activity calls are given as the source filed them. Unless noted, the call rests on the fitted dose curve; in most records, active means well fitted curve in the direction sought with a large enough effect in the repeat runs; inconclusive means weak or mixed curves; inactive means no such curve, though single readings can be large; an effect the other way counts as inactive or inconclusive.

On to `C=CCS(=O)(=O)O`, for which the Potency result in [1], in test [2], in [8], in test [9], in test [11] and in [12] was “inactive” throughout. The Potency result in test [14] is “inactive”. Moreover, the compound was called inactive in test [3], in test [4], in test [5], in test [6], in [7] and in test [10]. Moreover, the compound was classed as inactive in test [13].

As for `CCC(C)S` (centres undefined), the activity change, negative = cytotoxicity in [1] is 8.62% [at 2.7 µM] (inactive); in test [6] it was 12.1% [at 3.11 µM] (inactive); in test [12] it was 0.658% [at 2.72 µM] (inactive); in test [13] it was 1.76% [at 3.27 µM] (inactive). Further, the viability change, negative = cytotoxic in test [2] is 1.2% [at 3.11 µM] (inactive); in test [9], 5.51% [at 2.72 µM] (inactive). In addition, the activation in [3] is 0.0323% [at 3.11 µM] (inactive); in test [5], 2.07% [at 3.11 µM] (inactive); in [10], -2.17% [at 2.72 µM] (inactive); in [11], 0.574% [at 2.71 µM] (inactive); in test [14], 1.68% [at 3.75 µM] (inactive). Further, the activity, negative = cytotoxic in test [4] was 6.58% [at 3.12 µM] (inactive). Also, the activity, negative = cytotoxicity in [7] was -0.272% [at 3.27 µM] (inactive). In test [8], the activity change, negative = inhibition was 4.64% [at 3.27 µM] (inactive).

Regarding `COC(=O)[C@@H](N)Cc1ccc(O)c(O)c1`, the Potency result in [1], in [2], in test [8], in test [9], in [11] and in [12] was “inactive” each time. Also, the Potency entry in test [15] and in test [14] was “inactive” in each case. Further, the compound was called inactive in test [3], in test [4], in [6], in [7], in [10] and in [13]. Besides, the call in test [16], in [17], in test [18], in test [19] and in [20] was inactive.

Regarding `COC(=O)C1=C(C)NC(C)=C(C(=O)OC)C1c1ccccc1[N+](=O)[O-]`, the Potency was 39 µM (active) and inactive in [1]; 49 µM (active) and inactive in [9]; 27.6 µM (active) and inactive in test [12]; 24.4 µM (active) and inactive in test [14]. For the same compound, the Potency entry in test [2], in [11] and in test [15] was “inactive” throughout. For the same compound, the outcome in test [3], in [4], in test [5], in [6], in [7] and in test [10] was inactive. Besides, the result in [13], in test [16], in test [17], in [18], in test [19] and in [20] was inactive.

For the compound `COc1ccccc1OCC(O)CN1CCN(CC(=O)Nc2c(C)cccc2C)CC1` (centres undefined), the Potency result in [1], in test [2], in test [8], in test [9], in test [11] and in test [12] was “inactive” each time. In addition, the Potency entry in [15] and in [14] was “inactive” each time. For the same compound, the compound was called inactive in [3], in [4], in test [6], in test [7], in test [10] and in test [13]. For the same compound, the compound was classed as inactive in test [16] and in test [20].

As to `CC(C[N+](C)(C)C)OC(N)=O` (centres undefined), the Potency result in test [1], in test [2], in [8], in [9], in test [11] and in [12] was “inactive” throughout. For the same compound, the Potency entry in test [15] and in [14] was “inactive” each time. In addition, the result in test [3], in test [4], in [6], in [7], in [10] and in [13] was inactive. Also, the compound was classed as inactive in [16], in [17], in test [18], in test [19] and in [20].

Take `O=C(O)Cc1ccc(CCNS(=O)(=O)c2ccc(Cl)cc2)cc1`: the Potency result in test [1], in test [8], in test [9], in test [11], in [12] and in test [14] was “inactive” each time. In addition, the compound was classed as inactive in test [3], in [4], in test [5], in test [6], in test [7] and in test [10]. Also, the compound was called inactive in [13].

Source of the values: PubChem BioAssay (Tox21).
